From the supplement of paper PMC3334620
Over roughly 33,000 sequences, “E-score (-0.5 to 0.5)” has its median near -0.054; the highest 2% begin near 0.39. The sample holds the highest values, similar sequences and a random draw of the others, so the mix is not that of the screen.

Target: Ylr278c (UniProt Q05854)
Test: PBM E-score (8-mer binding enrichment) (E-score (-0.5 to 0.5)); higher = stronger / more preferred TF binding
Conditions: protein concentration: 200 nM; construct: GST-DNA-binding domain
In short: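 Universal all-10-mer Agilent arrays, double-stranded by primer extension on fresh or once-stripped slides, were probed with about 100-200 nM GST-tagged yeast transcription factors made by PURExpress. Fluorescent anti-GST detected bound protein, and masliner normalised the scans. E-scores from the Universal PBM Analysis Suite were given to each ungapped eight-base word pooled with its reverse complement.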

Chain of UniProt Q05854 (Q05854 whole entry): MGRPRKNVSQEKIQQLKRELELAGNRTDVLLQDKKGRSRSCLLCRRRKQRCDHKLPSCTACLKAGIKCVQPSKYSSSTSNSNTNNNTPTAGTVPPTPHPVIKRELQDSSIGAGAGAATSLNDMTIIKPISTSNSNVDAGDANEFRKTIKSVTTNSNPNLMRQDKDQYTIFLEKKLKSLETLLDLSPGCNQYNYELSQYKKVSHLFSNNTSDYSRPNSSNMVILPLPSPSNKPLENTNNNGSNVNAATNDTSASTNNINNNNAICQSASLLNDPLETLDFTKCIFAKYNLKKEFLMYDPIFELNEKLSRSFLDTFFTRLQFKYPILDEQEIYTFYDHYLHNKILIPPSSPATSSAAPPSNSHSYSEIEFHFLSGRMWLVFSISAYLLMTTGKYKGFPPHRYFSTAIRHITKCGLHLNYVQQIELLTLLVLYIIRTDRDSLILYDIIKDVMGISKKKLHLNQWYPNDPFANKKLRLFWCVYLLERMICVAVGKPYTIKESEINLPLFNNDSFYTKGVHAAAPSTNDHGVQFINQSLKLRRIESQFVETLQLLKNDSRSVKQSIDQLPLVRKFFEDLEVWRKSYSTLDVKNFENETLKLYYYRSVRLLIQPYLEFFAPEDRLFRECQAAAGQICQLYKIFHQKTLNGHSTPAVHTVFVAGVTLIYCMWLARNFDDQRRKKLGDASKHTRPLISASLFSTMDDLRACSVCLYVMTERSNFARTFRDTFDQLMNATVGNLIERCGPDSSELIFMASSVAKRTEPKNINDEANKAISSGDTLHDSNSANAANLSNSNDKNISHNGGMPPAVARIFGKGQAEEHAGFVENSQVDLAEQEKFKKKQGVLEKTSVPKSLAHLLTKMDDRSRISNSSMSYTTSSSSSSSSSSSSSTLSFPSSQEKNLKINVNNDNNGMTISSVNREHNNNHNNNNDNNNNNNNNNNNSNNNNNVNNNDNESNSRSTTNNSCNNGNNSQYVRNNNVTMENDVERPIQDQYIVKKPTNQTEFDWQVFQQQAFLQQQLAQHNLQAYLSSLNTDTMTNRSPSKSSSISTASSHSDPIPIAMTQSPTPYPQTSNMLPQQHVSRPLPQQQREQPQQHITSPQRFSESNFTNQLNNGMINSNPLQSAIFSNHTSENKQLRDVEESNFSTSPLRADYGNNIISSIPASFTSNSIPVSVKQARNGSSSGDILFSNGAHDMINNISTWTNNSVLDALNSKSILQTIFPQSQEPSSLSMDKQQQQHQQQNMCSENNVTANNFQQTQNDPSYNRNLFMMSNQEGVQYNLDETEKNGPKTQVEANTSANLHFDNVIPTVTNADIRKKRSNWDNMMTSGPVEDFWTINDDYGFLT

| Sequence | PBM E-score |
| --- | --- |
| ATTCCAAC | -0.176 |
| ACCAGTGC | -0.264 |
| CTTCCGAA | 0.371 |
| CATCTAAC | -0.0951 |
| CTCATGGC | -0.0203 |
| GCTAAATA | -0.231 |
| CTGGGCAC | -0.183 |
| CCGGATCG | 0.396 |
| CATCCGCG | 0.197 |
| CGGGCGGA | 0.405 |
| AGCTCCGG | 0.458 |
| GCTCCGCC | 0.382 |
| GATCCAGC | 0.0556 |
| CCGCCCGC | 0.349 |
| CAACCGGA | 0.414 |
| ACATCGAG | -0.288 |
| CTCCGATA | 0.462 |
| AAACCCGC | 0.287 |
| GCGCCGAA | 0.302 |
| AGAGATTG | -0.112 |
| CTTAGGTA | -0.0818 |
| CGTCCGAA | 0.352 |
| AGTCCGAG | 0.43 |
| TATATCCA | -0.171 |
| GTCCGGAC | 0.455 |

| Sequence | PBM E-score |
| --- | --- |
| CCCGCGGC | 0.336 |
| CGCCCGAA | 0.111 |
| AAATCCCG | 0.426 |
| ACTAACGC | 0.0051 |
| CCGGTCCG | 0.45 |
| GCGGAATA | 0.396 |
| AACCCTAA | -0.0663 |
| CAGAGGAC | -0.187 |
| CGTCGGAG | 0.441 |
| ATTATCCC | 0.0767 |
| TCCGGCGA | 0.437 |
| ATTCATAC | 0.0829 |
| CAAGGAGA | -0.105 |
| CGAGACCG | 0.233 |
| CGCCGGAG | 0.459 |
| AAGGGCTG | -0.213 |
| GTCGGGCA | 0.0838 |
| TAGGACAA | -0.233 |
| AAGTCCGT | 0.433 |
| GGGCCGTA | 0.0879 |
| AAGCTCTG | -0.356 |
| AAGGCCCG | 0.128 |
| CTGGAATC | -0.0172 |
| CCTTCGGA | 0.424 |
| GTCCGAGA | 0.416 |

| Sequence | PBM E-score |
| --- | --- |
| CACTCCTG | -0.0899 |
| GCTCGTTA | -0.188 |
| CATAGCCG | 0.23 |
| GACTTTCC | 0.137 |
| GGTTCCGA | 0.384 |
| CAGGGGAC | -0.151 |
| CAAAAAGG | -0.203 |
| AAACCCAA | 0.0205 |
| ATAGCTCG | -0.0396 |
| AGAGTTGG | -0.115 |
| AAAGCCGG | 0.391 |
| ATCCGCGC | 0.251 |
| GCGGCGAA | 0.378 |
| TCCGCGAA | 0.343 |
| CAGCTCCC | -0.153 |
| CGGACAAA | 0.425 |
| CCTCCGCG | 0.416 |
| CGTGATGC | 0.073 |
| TAGCCACA | -0.289 |
| AAGGGCTA | -0.124 |
| ACAGTGAG | -0.301 |
| AGGATTTA | 0.00139 |
| AAGCTCCG | 0.477 |
| CAGATCTA | -0.168 |
| CGGAAAAG | 0.373 |

| Sequence | PBM E-score |
| --- | --- |
| ACCGGAAC | 0.428 |
| GACCTGAC | -0.198 |
| AAATACGG | 0.14 |
| CGGAACTC | 0.409 |
| CGGAGACG | 0.415 |
| GGGATGAC | 0.0341 |
| CAACCGGC | 0.27 |
| CGAGCAAC | -0.00501 |
| ATCCGGCC | 0.399 |
| GGCTCCAA | -0.0143 |
| GGAGAATA | 0.189 |
| ACTCCGAC | 0.481 |
| CTCCGGGC | 0.448 |
| CGGCCGAC | 0.309 |
| CGCGTCCA | 0.0142 |
| GATGACGC | -0.146 |
| ACGCAAAG | -0.0959 |
| ATCCGTAC | 0.112 |
| ACATCCGG | 0.444 |
| AGCCTACA | -0.0936 |
| TGCTCTAA | -0.211 |
| AGTCGGAT | 0.282 |
| CTCAGGAA | -0.0459 |
| TCTGCACA | 0.0219 |
| CGCCGCCC | 0.284 |

| Sequence | PBM E-score |
| --- | --- |
| AACCGGTG | 0.282 |
| CCGGAAGA | 0.421 |
| CTGAAAAG | -0.131 |
| AAAGCCTT | -0.162 |
| ACTCCCAA | 0.0108 |
| ACCCACAA | 0.00936 |
| GGGATTTA | 0.287 |
| AGGAATTC | -0.0584 |
| ATGAAGCC | 0.0954 |
| CGGATTTA | 0.451 |
| CCGGAGTA | 0.485 |
| CCAACTGG | -0.22 |
| AATTCCCA | -0.035 |
| CATCCCAC | -0.135 |
| CGACGGAA | 0.339 |
| CTGGCGGA | 0.183 |
| AACATAGC | -0.0617 |
| AGACGGAT | 0.176 |
| TCACCGCA | 0.0213 |
| AGCGGAGA | 0.394 |
| ACCCGGAG | 0.46 |
| TGGAGGAA | -0.131 |
| CGAACTGC | 0.0356 |
| GTACAACA | 0.014 |
| ATTCCCCG | 0.375 |

| Sequence | PBM E-score |
| --- | --- |
| CCGAGAAG | 0.226 |
| CTCCTATC | -0.0262 |
| ACATGCTC | -0.0918 |
| CAGGGCGC | 0.0102 |
| AGGACTCC | 0.0662 |
| CCGGGGTA | 0.408 |
| CCAGCTCC | 0.22 |
| CACAAAGA | -0.197 |
| CCTAGAAC | -0.0753 |
| GTCCCGCA | 0.163 |
| GTGGGAAC | -0.189 |
| CAAGTCCG | 0.455 |
| CCCCTTAG | 0.0521 |
| GACTGCTA | -0.277 |
| TAGTTTCA | -0.0254 |
| GCCCGGCA | 0.255 |
| CAATCGGC | 0.129 |
| AGGGGTTC | 0.0104 |
| TATCCTCA | -0.0486 |
| CGCCGATA | 0.37 |
| ATCCGCAG | 0.259 |
| ACTCATCC | -0.0863 |
| CACCAAAC | -0.119 |
| ACATTGGG | -0.122 |
| TCCTCCCA | 0.0879 |

| Sequence | PBM E-score |
| --- | --- |
| GCCGGCCC | 0.248 |
| AGTCCGAT | 0.458 |
| GTTTCGTA | 0.0178 |
| AAGGAAGC | -0.162 |
| ATTTCCCC | 0.127 |
| ACCCCGGT | 0.385 |
| CGCCGATC | 0.377 |
| CAAGATTG | -0.151 |
| CGGCGCCG | 0.461 |
| AGGGCGGA | 0.385 |
| CATAGGAG | -0.136 |
| CTATAAAG | 0.0306 |
| AATACCGG | 0.416 |
| ATCTCTGG | -0.239 |
| GCTTGTTA | 0.0864 |
| ATCTAACG | 0.0888 |
| AGACCCAC | -0.00095 |
| CATTTGGG | -0.0571 |
| AAGCCGTG | 0.00789 |
| AACCCAGG | -0.176 |
| CGGAGCGA | 0.415 |
| ATCCCGAG | 0.308 |
| GGTCTCTA | -0.21 |
| GTTTCCGA | 0.369 |
| CAGTATCG | 0.0195 |

| Sequence | PBM E-score |
| --- | --- |
| ACAGGAGT | -0.0336 |
| GGAGACTA | 0.0463 |
| CCCGGAAA | 0.429 |
| GCTTGGCA | -0.34 |
| CCGGATTA | 0.455 |
| CTAGCAGA | -0.195 |
| ACTTCAGA | -0.0177 |
| ATCCGTTC | 0.183 |
| GCCCCGGC | 0.259 |
| AACTCCTC | 0.0657 |
| AACGGAGA | 0.393 |
| AAATCGGG | 0.276 |
| AGTCGGGA | 0.142 |
| GCTCCAAA | -0.172 |
| AGGTCCGA | 0.404 |
| CCATCAGC | -0.0147 |
| ATGGAGTA | 0.0152 |
| ATGAGCCC | -0.138 |
| AACGGGCA | -0.0928 |
| AAAGCAGC | -0.0496 |
| ATTTCCGG | 0.475 |
| ACCGGAGG | 0.441 |
| CACGGAAC | 0.276 |
| AGTTGCCG | 0.171 |
| CACTCCGG | 0.46 |

| Sequence | PBM E-score |
| --- | --- |
| CAAATCCG | 0.381 |
| GCCGATGA | 0.298 |
| AATGTCCA | -0.115 |
| AGGAGTGA | -0.0619 |
| ATGGAGTC | 0.0654 |
| AGTGAGGA | -0.255 |
| ACGGACAG | 0.043 |
| CTGGGTCC | 0.0219 |
| CAGGCCGG | 0.176 |
| ATCGGATC | 0.33 |
| AGTCCTGC | -0.116 |
| GAACCGTA | -0.0428 |
| CCCGGTAG | 0.252 |
| CAGTCCGG | 0.367 |
| AAATCCTA | 0.0982 |
| AGAAATCG | 0.0562 |
| ACCTAAGC | 0.0293 |
| GCCTTTAC | -0.0652 |
| GATTCCAA | -0.116 |
| CCAGCGCA | 0.0176 |
| CTCTTGGC | -0.239 |
| GGGAGGAC | 0.0177 |
| GAGACTCC | 0.249 |
| CCTCCAAG | -0.202 |
